Shown are actives, neighbours in structure and some others; about 4.7% of the full set was active somewhere.
TRHR ag = TRH receptor (human) agonism. P34981. TRHR cells, calcium flux fluo-8, FDSS agonist mode. activation, % at 2 µM. hit rate 0.18% among 360,000. AID 493084
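TRHR-expressing cells, plated overnight in medium with 10% serum, were loaded with fluo-8 calcium dye at room temperature. After a 10 s baseline, library compound was pin-added and calcium release was recorded kinetically (ex 480/em 530) as agonist response.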
D1 potentiator = enhances dopamine response at the human D1 receptor. P21728. HEK293 TREx D1 cells, calcium flux, dopamine EC20 potentiation. potentiation, % at 10 µM. hit rate 0.036% among 360,000. AID 504651; in the data active means potentiation above about 30%
Target sequence (P21728 whole entry, looked up): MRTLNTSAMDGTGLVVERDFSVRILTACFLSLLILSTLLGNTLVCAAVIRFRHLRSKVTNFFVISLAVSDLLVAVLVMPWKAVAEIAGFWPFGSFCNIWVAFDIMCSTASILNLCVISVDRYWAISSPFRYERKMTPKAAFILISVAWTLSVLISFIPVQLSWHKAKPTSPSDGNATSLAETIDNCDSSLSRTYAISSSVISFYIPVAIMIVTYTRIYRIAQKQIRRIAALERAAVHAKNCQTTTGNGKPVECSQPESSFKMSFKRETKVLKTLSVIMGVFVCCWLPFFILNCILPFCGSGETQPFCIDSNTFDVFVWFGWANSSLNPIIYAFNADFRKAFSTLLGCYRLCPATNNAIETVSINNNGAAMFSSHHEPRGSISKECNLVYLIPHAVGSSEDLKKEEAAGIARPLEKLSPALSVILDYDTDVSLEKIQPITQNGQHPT
D1 antag = blocks dopamine activation of the human D1 receptor. P21728. HEK293 TREx D1 cells, calcium flux, dopamine EC80; hits give low values. activity change, negative = inhibition, % at 10 µM. hit rate 3.2% among 360,000; in the data active means activity change below about -30%
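Calcium flux readout: force-coupled, inducible Hek293 Trex D1 line, cells induced overnight at 30 C with tetracycline, dye-loaded 30–90 min at RT. Antagonism scored against EC80 dopamine challenge given 180 s after compound.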
D1 agonist = agonists of human D1 dopamine receptor; HEK293 T-REx D1 cells, calcium flux, agonist mode; activation, % at 2 µM; AID 504660; hit rate 1% among 360,000
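Agonism was scored from calcium flux recorded over 180 s (1 read/s) after pintool compound addition, following a 10-cycle baseline. Cells were inducible force-coupled HEK293 TREx D1, plated overnight at 30 C and loaded with no-wash calcium dye.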
TRHR PAM = allosterically enhances the human TRH receptor; TRHR cells, fluo-8 calcium fluorescence, EC20 TRH enhancement; enhancement, % at 2 µM; hit rate 0.66% among 360,000; in the data active means enhancement above about 30%
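Enhancer read-out: after compound pinning and an initial kinetic agonist-mode read, an EC20 of TRH (10 nM final) was injected and fluo-8 calcium signal (Ex 480/Em 530) followed at 1 s/cycle for 100 cycles in TRHR-expressing cells.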
Large screens that a line does not name were inactive. Unless noted, no stated cut-off is given here; in the data, active means activation above about 30%; inactive means the rest.

COc1ccc(C(=O)Oc2ccc(C3NC(=O)c4c(sc5c4CCN(C)C5)N3)cc2OC)cc1 (stereo not drawn)	TRHR ag 50
CC(=O)c1ccc(OCCCC(=O)N2CCN(S(=O)(=O)c3cc(C)ccc3C)CC2)cc1	none
Cc1ccc(-n2nc(C(=O)Nc3ccc(F)cc3Cl)c(=O)n(C)c2=O)cc1	none
COc1ccc(CC(=O)Nc2ccc(F)c(Cl)c2)cc1S(=O)(=O)N1CCOCC1	D1 antag -35
O=C(COC(=O)CCC(=O)c1ccccc1)NNC(=O)c1ccc(Cl)cc1	none
O=[N+]([O-])c1ccc(-c2ccc(/C=N/Nc3nc(N4CCCC4)nc(N4CCCC4)n3)o2)cc1	D1 agonist 76.1
CNC(=O)c1cc(S(=O)(=O)N2CC(C)OC(C)C2)ccc1N1CCOCC1 (stereo not drawn)	none
Cc1ccc(CSc2nc(=O)c3c(C)cc(C)nc3n2C2CC2)cc1	none
CCn1c(N2CCN(C(=S)NCCc3ccccc3)CC2)nc2ccccc21	D1 antag -35.8
N#Cc1ccccc1Cn1c(=O)n(CCCC(=O)NCc2ccccc2Cl)c(=O)c2ccccc21	none
Clc1cccc2c1CCN(Cc1nc(-c3cnccn3)no1)C2	D1 antag -90
CCOC(=O)c1c(C)[nH]c(NC(=O)NNC(=O)c2ccccc2Cl)c1C	D1 antag -30.9
CC(C)n1cc(CN2CCCC(CNS(=O)(=O)c3cccc4cccnc34)C2)cn1 (stereo not drawn)	D1 antag -48.7
COc1ccc(C2C(=O)N(C3CCCCCC3)CC(=O)N2Cc2ccc(C)cc2)cc1 (stereo not drawn)	none
COc1cccc(C(=O)Nc2ccncc2)c1	D1 antag -58.9
CC1CCN(C(=O)CSc2n[nH]c(-c3cccs3)n2)CC1	none
Nc1c2c(nc3ccccc13)N(C1CCCCC1)CC2	D1 antag -37
Cc1ccc(C(=O)C[n+]2cccc(C(N)=O)c2)cc1	none
Cc1cccc(Cn2c(C)c(C)c3cc(C(=O)NCc4ccco4)ccc32)c1	none
CCCN(CCC)C(C)C(=O)NCC1(c2ccccc2)CCCC1 (stereo not drawn)	D1 antag -41
COC(=O)C1CCN(CC(=O)Nc2ccccc2Sc2ccccc2)CC1	TRHR PAM 35
COc1ccc(-c2ccc3c(N)c(C(=O)c4ccc(OC)c(OC)c4)sc3n2)cc1	D1 agonist 78
Cc1ccc2onc(CNC(=O)N3CCN(c4cccc(C)c4C)CC3)c2c1	none
CCOc1ccc(/C=C/c2nc(C#N)c(NCCc3ccccc3)o2)cc1	D1 antag -37
Cc1ccc(C2CC(=O)Nc3cc4c(cc32)OCCO4)cc1 (stereo not drawn)	D1 agonist 32
COc1ccccc1NC(=O)c1cccs1	none
Cc1csc2nc(COC(=O)c3ccc(F)cc3)cc(=O)n12	D1 antag -38
CC1CCN(S(=O)(=O)c2cc(C(=O)N3CCN(c4cccc(Cl)c4)CC3)n(C)c2)CC1	none
COc1cc(NC(=O)c2nnn(CC(=O)Nc3ccccc3)c2N)cc(OC)c1	none
O=C(CCCN1CCC(C(=O)c2ccc(F)cc2)CC1)c1ccc(F)cc1	D1 antag -84.5
COc1cc(/C=C(\C#N)c2nc3ccccc3[nH]2)cc(OC)c1O	TRHR ag 64.8, D1 agonist 109.1
Cc1ccc(SCC(=O)Nc2cc([N+](=O)[O-])ccc2O)cc1	D1 agonist 30.2
CCCCOC(=O)CSc1nc2c(cc1C#N)C(=O)CC(C)(C)C2	D1 antag -39
CCC1=NN(C(=O)Cc2ccccc2)C(O)(c2ccncc2)C1 (stereo not drawn)	D1 antag -41.4
CCOc1ccc(C(=O)c2oc3ccccc3c2NC(=O)Cc2coc3ccc(CC)cc23)cc1	none
Cc1ccc(NC(=O)c2nc(S(=O)(=O)Cc3ccccc3C)ncc2Cl)cc1C	D1 antag -40.4
CCOC(=O)Cc1csc(NC(=S)NC(=O)c2ccccc2Br)n1	D1 agonist 61
c1ccc(CCNc2ncnc3c2cnn3-c2ccccc2)cc1	none
Cc1ccc(CNC(=O)CS(=O)Cc2nc(-c3ccccc3Cl)oc2C)cc1 (stereo not drawn)	D1 antag -42
Cc1ccc(-c2nnc(SCCOc3ccccc3)o2)cc1	D1 agonist 80.9
CC(C)(C)c1ccc(NC(=O)CSc2nnc3scc(-c4ccccc4)n23)cc1	none
Cc1ccc(CN2COc3ccc4c(-c5ccccc5)cc(=O)oc4c3C2)cc1	TRHR PAM 55
CCN(CC)CCNC(=O)c1sc2nc(C)cc(C)c2c1-n1cccc1	none
COC(=O)c1cccc(C23CC4(C2)[C@H](CN(Cc2ccc(-c5ccccc5)cc2)[C@@H]4c2ccccc2)C3c2ccc(Cl)nc2)c1 (stereo partly drawn)	D1 antag -36.3
CCC(=O)c1c[nH]c(C(=O)N2CCN(c3ccccc3)CC2)c1	none
COC(=O)c1ccc(C(=S)NCC2(N(C)C)CCCCC2)cc1	D1 antag -30, D1 agonist 77
COc1ccc(Nc2cc(C(=O)NCCCN(C)C3CCCCC3)c3ccccc3n2)c(OC)c1	D1 agonist 33.7
CCc1ccc(NCc2cccn2-c2nnc(N3CCCCCC3)s2)cc1	D1 antag -31
CC(C)(C)C1CCC(OCC(O)CN2CCCC2)CC1 (stereo not drawn)	D1 agonist 33
COc1ccc(C(CCN2CCN(c3ccccc3)CC2)c2c(O)cc(OC)cc2OC)cc1 (stereo not drawn)	D1 antag -84.4
O=C(O)C(Sc1ccncn1)c1ccccc1 (stereo not drawn)	D1 antag -35
COc1ccc(/C=C(/NC(=O)/C=C/c2ccccc2)C(=O)O)cc1	TRHR PAM 34
Cc1cccc(N(C)S(=O)(=O)c2cc(-c3cnc(C4CC4)o3)ccc2C)c1	D1 antag -32
Cc1ccc(NC(=O)c2c(-c3ccccc3Cl)noc2C)nc1	none
Cc1nnc(NC(=O)CSc2ncnc3c2cnn3-c2ccccc2C)s1	none
Cc1cc(SCC(=O)NCCCN2CCCC2=O)nc2ccccc12	none
Cn1cccc1/C=C1\CC(C(C)(C)C)C/C(=C\c2cccn2C)C1=O (stereo not drawn)	D1 agonist 123
CCc1nnc(SCc2cc(C)ccc2C)c2cc3sc(C)cc3n12	none
CC1(C)Cc2c(sc(NC(=O)c3ccc(C(=O)c4ccccc4)cc3)c2C(N)=O)C(C)(C)N1	D1 agonist 112

High-throughput results from PubChem.
